# Activity calls are given as the source filed them. Unless noted, no rule for the calls is given here.
# Columns and labels:
# [1] = compound effects on lung adenocarcinoma cell viability – A549, calcein-AM fluorescence, 48 h, basal, profiling panel (AID 1162); settings: higher = more signal; also: test concentration not given here
# [2] = compound effects on differentiated 3T3-L1 adipocyte viability – cell-based, 3T3-L1 adipocytes, calcein-AM fluorescence, 48 h, basal, profiling panel (AID 1163); settings: 3T3-L1 adipocytes viability, higher = more signal; also: test concentration not given here
# [3] = compound effects on hepatocellular carcinoma cell viability – HepG2, calcein-AM fluorescence, 48 h, basal, profiling panel (AID 1164); settings: higher = more signal; also: test concentration not given here
# [4] = compound effects on multiple myeloma cell viability – MM1S, calcein-AM fluorescence, 48 h, basal, profiling panel (AID 1165); settings: higher = more signal;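 also: viability of MM1S multiple myeloma cells under basal unstimulated conditions; test concentration not given here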
# [5] = calcein-AM signal in unstimulated myeloma cells – cell-based, calcein-AM fluorescence, 48 h, PK04 Diversity Set, profiling panel (AID 1166); settings: RPMI8226 myeloma viability, higher = more signal;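 also: cells grown under basal conditions without added stimulus; test concentration not given here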
# [6] = JC-1 mitochondrial signal, unstimulated HepG2 cells – cell-based, JC-1 fluorescence, 24 h, 100 nL compound, profiling panel (AID 1167); settings: HepG2 mitochondrial potential, higher = more signal; also: test concentration not given here
# [7] = JC-1 mitochondrial signal, unstimulated adipocytes – cell-based, JC-1 fluorescence, 3T3-L1 adipocytes, 24 h, 100 nL compound, profiling panel (AID 1168); settings: JC-1 mitochondrial fluorescence, higher = more signal, called active from +8 up or from −8 down; also: test concentration not given here
# [8] = JC-1 mitochondrial signal, unstimulated myeloma cells – cell-based, JC-1 fluorescence, RPMI8226, 24 h, 100 nL compound, profiling panel (AID 1169); settings: JC-1 mitochondrial potential fluorescence, higher = more signal; also: test concentration not given here
# [9] = JC-1 mitochondrial signal, unstimulated MM1S myeloma – cell-based, JC-1 fluorescence, 24 h, 100 nL compound, profiling panel (AID 1170); settings: MM1S mitochondrial potential, higher = more signal; also: test concentration not given here
# [10] = resazurin metabolic signal in A549 cells – cell-based, resazurin fluorescence, 24 h, PK04 Diversity Set, profiling panel (AID 1171); settings: A549 viability, higher = more signal, called active from +8 up or from −8 down; also: test concentration not given here
# [11] = resazurin metabolic signal in HepG2 cells – cell-based, resazurin fluorescence, 24 h, PK04 Diversity Set, profiling panel (AID 1172); settings: HepG2 viability, higher = more signal; also: test concentration not given here
# [12] = budding yeast growth changes without added modifier – OD600, strain BY4716, 24 h, basal condition, primary screen (AID 1173); settings: S. cerevisiae BY4716 growth, OD600, 24 h; higher = more signal, called active from +8 up or from −8 down
# [13] = viability profiling in MM1S myeloma cells – cell-based, resazurin fluorescence, basal, 24 h, PK04 Diversity Set, profiling panel (AID 1174); settings: higher = more signal, called active from +8 up or from −8 down; also: test concentration not given here
# [14] = target: Dihydroorotate dehydrogenase (quinone), mitochondrial (Plasmodium falciparum (isolate 3D7)) (UniProt Q08210); experiment: inhibition of P. falciparum DHODH – biochemical, C-terminal His tag, absorbance 600 nm, primary screen (AID 1175); settings: PfDHODH enzyme, DCIP absorbance 600 nm; higher = more signal, called active from +8 up or from −8 down;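 also: recombinant parasite enzyme with a five histidine tag at its C terminus; test concentration not given here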
# [15] = inhibition of PAO1 biofilm formation – strain PAO1, LB-PBS medium, absorbance 600 nm, primary screen (AID 1176); also: test concentration not given here; settings: P. aeruginosa PAO1 growth/biofilm, A600, 12 h; higher = more signal
# [16] = growth modulation of vineyard yeast isolate – strain RM11-1a, OD600, basal, 24 h, primary screen (AID 1177);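 also: cultures grown under basal conditions with no added stressor; test concentration not given here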; settings: S. cerevisiae RM11-1a growth, OD600, 24 h; higher = more signal, called active from +8 up or from −8 down
# [17] = growth of efflux-deficient E. coli DRC39 – strain DRC39, OD650, 24 h, E. coli filamentation inducers, primary screen (AID 1178);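 also: growth measured as culture turbidity by optical density at 650 nm; test concentration not given here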; settings: E. coli DRC39 acrAB, higher = more signal, called active from +8 up or from −8 down
# [18] = growth of efflux-deficient E. coli DRC39 – strain DRC39, OD650, 48 h, E. coli filamentation inducers, primary screen (AID 1179);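 also: screen aims at cell division blockers that make cells filament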; settings: E. coli DRC39 delta-acrAB growth, higher = more signal, called active from +8 up or from −8 down
# [19] = viability profiling in RPMI8226 myeloma cells – cell-based, resazurin fluorescence, basal, 24 h, PK04 Diversity Set, profiling panel (AID 1180); settings: higher = more signal;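 also: RPMI8826 multiple myeloma cell line at 5000 cells per well; test concentration not given here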
# [20] = target: E3 ubiquitin-protein ligase XIAP (Homo sapiens) (UniProt P98170); experiment: small molecules binding XIAP protein – biophysical, small-molecule microarray, fluorescence 635 nm, primary screen (AID 1181); settings: higher = more signal;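 also: score merges 667 nm emission and signal to noise over triplicate slides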
# E3 ubiquitin-protein ligase XIAP (Homo sapiens), sequence (P98170 whole entry, looked up): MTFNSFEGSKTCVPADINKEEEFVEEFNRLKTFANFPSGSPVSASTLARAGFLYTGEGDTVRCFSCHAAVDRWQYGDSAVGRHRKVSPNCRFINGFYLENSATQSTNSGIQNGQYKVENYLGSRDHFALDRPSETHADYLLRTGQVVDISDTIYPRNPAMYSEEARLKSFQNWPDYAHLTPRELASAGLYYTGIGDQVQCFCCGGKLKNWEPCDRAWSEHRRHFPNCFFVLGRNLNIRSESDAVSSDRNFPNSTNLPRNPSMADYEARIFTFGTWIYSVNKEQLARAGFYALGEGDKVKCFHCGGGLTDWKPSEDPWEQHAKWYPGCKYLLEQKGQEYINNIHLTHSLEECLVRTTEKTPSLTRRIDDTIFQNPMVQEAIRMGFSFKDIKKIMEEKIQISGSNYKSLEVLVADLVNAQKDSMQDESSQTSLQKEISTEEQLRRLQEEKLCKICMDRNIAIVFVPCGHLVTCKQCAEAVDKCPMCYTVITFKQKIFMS
# Dihydroorotate dehydrogenase (quinone), mitochondrial (Plasmodium falciparum (isolate 3D7)), sequence (Q08210 whole entry, looked up): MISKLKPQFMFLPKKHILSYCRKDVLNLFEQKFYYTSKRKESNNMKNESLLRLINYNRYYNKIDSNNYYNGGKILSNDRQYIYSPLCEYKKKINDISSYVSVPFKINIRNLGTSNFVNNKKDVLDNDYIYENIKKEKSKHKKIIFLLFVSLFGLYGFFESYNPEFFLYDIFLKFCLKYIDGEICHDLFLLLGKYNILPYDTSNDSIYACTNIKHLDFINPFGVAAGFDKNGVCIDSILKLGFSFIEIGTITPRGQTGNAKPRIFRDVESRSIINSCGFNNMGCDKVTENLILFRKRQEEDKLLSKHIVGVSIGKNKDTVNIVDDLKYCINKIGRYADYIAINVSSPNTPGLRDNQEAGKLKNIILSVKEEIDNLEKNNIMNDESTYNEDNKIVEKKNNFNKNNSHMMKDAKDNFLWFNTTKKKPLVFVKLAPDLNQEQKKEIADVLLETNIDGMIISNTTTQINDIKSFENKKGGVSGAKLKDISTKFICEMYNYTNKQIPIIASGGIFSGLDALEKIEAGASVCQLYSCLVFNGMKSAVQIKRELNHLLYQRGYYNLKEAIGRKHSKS
Compound,z-score [1],z-score [2],z-score [3],z-score [4],z-score [5],z-score [6],z-score [7],z-score [8],z-score [9],z-score [10],z-score [11],z-score [12],z-score [13],composite z-score [14],z-score [15],z-score [16],z-score [17],z-score [18],z-score [19],composite z-score [20]
COCCOC(=O)N1C(=O)[C@@]2(c3cc(C#CCCO)ccc31)[C@H](C(=O)NC[C@H](O)c1ccccc1)[C@H]1C(=O)O[C@H](c3ccccc3)[C@H](c3ccccc3)N1[C@@H]2c1ccc(O)cc1,0.292,0.0669,0.289,0.715,0.568,0.467,-0.734 (inactive),0.571,-0.446,0.224 (inactive),0.816,0.562 (inactive),0.858 (inactive),1.34 (inactive),0.29 (inactive),1.36 (inactive),1.01 (inactive),0.887 (inactive),1.04,-0.0126
Cc1ccc(S[C@]2(C(=O)O)CC(=O)N(C3Cc4ccccc4C3)[C@@H]2c2ccc(CO)cc2I)cc1,0.214,0.278,-0.671,-2.95,-2.88,0.0324,-0.939 (inactive),-0.137,-0.717,0.477 (inactive),0.186,-1.99 (inactive),-1.95 (inactive),0.0058 (inactive),-0.109 (inactive),-0.219 (inactive),0.602 (inactive),0.447 (inactive),-1.78,-0.0726
CCCCC(O)C1C=CC2C(=O)N(C3CCCCC3)C(=O)C2N1Nc1ccc(OC)cc1 (stereo not given),-0.875,0.325,-0.572,0.0802,-1.22,-0.307,-0.109 (inactive),-0.111,0.024,0.112 (inactive),-0.414,-2.57 (inactive),-0.496 (inactive),1.12 (inactive),0.89 (inactive),0.669 (inactive),-1.01 (inactive),-0.584 (inactive),-0.369,0.0617
C=CCNC(=O)[C@@H]1[C@H]2C(=O)O[C@H](c3ccccc3)[C@H](c3ccccc3)N2[C@H](c2ccccc2OCCO)[C@@]12C(=O)Nc1ccc(C#CC3=CCCCC3)cc12,-1.77,1.98,-2.85,-3.09,-3.42,-1.79,2.32 (inactive),-0.853,-1.17,-1.49 (inactive),-1.55,0.556 (inactive),-2.61 (inactive),0.496 (inactive),1.55 (inactive),1.78 (inactive),-0.125 (inactive),-0.353 (inactive),-5,0.0593
C=CC[C@@]1(C(=O)O)N=C(c2ccc(OCCCO)cc2)O[C@@H]1c1ccccc1N=[N+]=[N-],0.179,-0.76,0.47,-0.756,-0.577,-1.95,-0.366 (inactive),-0.919,-0.947,-0.514 (inactive),0.0725,-0.769 (inactive),-0.702 (inactive),0.535 (inactive),0.976 (inactive),0.15 (inactive),0.236 (inactive),-0.154 (inactive),-0.0493,-0.0559
CC(C)(C)OC(=O)CC[C@]1(C(=O)N2CCCCC2)N=C(c2ccc(OCCCO)cc2)O[C@H]1c1ccccc1N=[N+]=[N-],1.12,0.768,0.63,-2.03,-0.99,1.18,1.92 (inactive),-0.862,-0.715,-0.0762 (inactive),0.188,0.367 (inactive),-1.79 (inactive),0.107 (inactive),0.466 (inactive),1.01 (inactive),1.82 (inactive),1.04 (inactive),-1.32,-0.0304
O=C(CS)NCCCCCCNC(=O)[C@H]1C[C@H]2C(=O)NCC(=O)N2[C@H]1c1ccc(O)cc1,0.324,0.277,0.555,-0.31,0.325,-0.32,-0.607 (inactive),-0.645,-0.459,-0.27 (inactive),-0.0808,0.309 (inactive),-0.722 (inactive),-0.864 (inactive),0.395 (inactive),-0.14 (inactive),-0.389 (inactive),-0.405 (inactive),-0.521,0.102
CC(C)C(=C=CC[C@H](O)c1cccc(OCCO)c1)C[C@H](O)COCc1ccccc1,-0.0353,-0.27,-0.0485,0.0675,-0.524,-0.42,-0.711 (inactive),0.259,-0.615,1.25 (inactive),0.685,-0.535 (inactive),0.0454 (inactive),-1.25 (inactive),0.449 (inactive),0.194 (inactive),0.339 (inactive),0.262 (inactive),0.163,-0.113
C=CCC(OC(C)=O)[C@@H]1[C@@H](N(Cc2ccc(-c3ccccc3)cc2)C(=O)Cc2ccc(OC)cc2)c2cc(OCCCO)ccc2N1C(=O)c1ccc2ccccc2n1 (stereo not given in full),-0.072,0.273,0.978,0.0474,-0.295,2.56,-0.269 (inactive),0.651,0.789,0.902 (inactive),0.0252,-0.594 (inactive),0.525 (inactive),-0.574 (inactive),-0.24 (inactive),-1.15 (inactive),1.29 (inactive),0.644 (inactive),1.07,-0.266
CN(C)CCCNC(=O)[C@@]1(Cc2ccccc2I)c2ccccc2C(=O)N(Cc2ccccc2C(F)(F)F)[C@H]1c1ccc(CO)cc1,-2.7,-0.469,-5.13,-3.8,-4.33,-1.04,0.64 (inactive),-0.98,-2.43,-5.93 (inactive),-6.04,-6.8 (inactive),-7.53 (inactive),0.35 (inactive),0.0993 (inactive),0.653 (inactive),-0.299 (inactive),0.247 (inactive),-4.01,-0.288
CC(=O)C1=CCC(c2ccccc2)N(S(=O)(=O)c2ccc(C)cc2)C1 (stereo not given),-0.346,0.0159,-0.727,-0.0171,-1.08,-0.602,-1.35 (inactive),0.697,0.329,0.183 (inactive),-0.0399,0.832 (inactive),-0.551 (inactive),0.746 (inactive),0.533 (inactive),0.227 (inactive),0.422 (inactive),0.0116 (inactive),-0.809,-0.0773
C=C[C@@H](COC(C)=O)N(Cc1ccccc1[N+](=O)[O-])S(=O)(=O)c1ccc(Br)cc1,1.8,0.425,-0.491,-0.531,0.0618,-0.464,-0.34 (inactive),-0.872,-0.189,-1.61 (inactive),-0.798,-2.24 (inactive),-0.504 (inactive),-2.79 (inactive),-0.0963 (inactive),-2.34 (inactive),1.47 (inactive),0.911 (inactive),0.0192,0.183
COCC1=C2[C@@H](CCc3ccccc3)OB(O)C[C@@H]2[C@@H]2C(=O)N(Cc3ccccc3)C(=O)[C@@H]2C1,0.0476,0.873,0.128,-1.51,-0.138,-1.59,-0.897 (inactive),-0.812,0.24,0.21 (inactive),0.0373,-1.69 (inactive),-0.278 (inactive),-0.345 (inactive),-0.177 (inactive),-1.06 (inactive),-0.0682 (inactive),-0.0309 (inactive),-0.039,-0.231
CC(C)C(=C=CC[C@H](O)c1ccccc1OCCO)C[C@H](O)c1ccccn1,0.82,-0.27,1.33,0.198,0.0964,0.714,0.085 (inactive),-0.332,-1.3,-0.607 (inactive),0.644,-0.669 (inactive),0.34 (inactive),-3.95 (inactive),0.4 (inactive),0.398 (inactive),0.762 (inactive),0.577 (inactive),0.285,-0.226
Cc1ccccc1C(O)C1C=CC2C(=O)N(C)C(=O)C2N1Nc1ccccc1 (stereo not given),0.262,-1.23,-0.284,-0.143,-0.272,-1.96,-1.19 (inactive),-0.317,-0.00815,-0.621 (inactive),-1.19,-0.532 (inactive),-1.32 (inactive),-0.513 (inactive),1.07 (inactive),-0.547 (inactive),-0.688 (inactive),-0.611 (inactive),-1.61,0.179
COC(=O)[C@@]1(Cc2ccc(OC)cc2)[C@H]2c3cc(C(=O)N4CCCC4)n(Cc4ccccn4)c3C[C@H]2CN1C(=O)c1ccccc1,-0.87,0.588,-0.379,-1.9,-0.676,1.85,-0.85 (inactive),0.556,0.208,-0.823 (inactive),-1.73,2.39 (inactive),-1.07 (inactive),0.81 (inactive),0.743 (inactive),1.13 (inactive),-0.564 (inactive),0.147 (inactive),-2.2,0.0379
O=C1OCC=C[C@H]2OC34C=CCN(c5ccc(Cl)cc5)C(=O)[C@H]3N(CCCCCCO)C(=O)[C@@H]4[C@@H]12 (stereo not given in full),0.32,-0.122,0.955,1.12,0.057,0.715,0.26 (inactive),0.231,1.5,1.12 (inactive),0.82,-0.69 (inactive),0.975 (inactive),-1.47 (inactive),-0.497 (inactive),-0.146 (inactive),0.571 (inactive),0.916 (inactive),1.01,-0.138

# — PubChem BioAssay
